According to PubChem BioAssay AID1053122 (Broad Institute, 2014):
Measured potencies and affinities stand elsewhere.

Assay: YAP1 pathway inhibition via CTGF transcript levels, dose response, cell-based, DLD1 colon cancer, RT-qPCR, cherry-pick (AID 1053122)
Conditions: DLD1 CTGF mRNA (YAP1 pathway), 24 h; series mostly up to 26 µM; CTGF expression fold change (lower = inhibition): at the top concentration;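 active = CTGF level falls with dose and the fitted half-maximal dose is at most twice the top valid dose; inconclusive = flat fit with 30 to 70% drop, or a poor fit; inactive = the rest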

CTGF expression fold change (lower = inhibition), inactive:
CCC(=O)N1Cc2cc(C(=O)NCc3cccc(F)c3)nc(-c3cccc(C4=CCCC4)c3)c2[C@H]1CCO 0.82 unspecified
COc1ccccc1S(=O)(=O)N1CC[C@@H]2[C@H]1c1cc(-c3cccc(C#N)c3)ccc1N(C)[C@H]2CO 0.465 unspecified [at 23.5 µM]
C[C@@H]1CN([C@@H](C)CO)C(=O)CCCn2nncc2CO[C@@H]1CN(C)C(=O)c1cc(-c2ccccc2)on1 0.826 unspecified
O=S(=O)(Cc1ccccc1)N1CC2(C1)[C@H](c1ccccc1)[C@H](CO)N2CC1CCCC1 0.538 unspecified
Cc1ccc(S(=O)(=O)N2CC[C@@H]3[C@H]2c2cc(-c4cccc(C(=O)N(C)C)c4)ccc2N[C@@H]3CO)cc1 0.672 unspecified [at 23.5 µM]
Cc1ccc(S(=O)(=O)N2CC[C@H]3[C@H](CO)Nc4ccc(-c5cccc(C(=O)N(C)C)c5)cc4[C@H]32)cc1 0.486 unspecified
N#Cc1cccc(-c2ccc3c(c2)[C@@H]2[C@@H](CCN2S(=O)(=O)c2ccc(F)cc2)[C@H](CO)N3)c1 0.556 unspecified
O=C(Nc1ccc2c(c1)[C@H]1C[C@@H](CC(=O)N3CCc4ccccc4C3)O[C@H](CO)[C@H]1O2)c1ccc2c(c1)OCO2 0.506 unspecified
CC(C)(C)[S@@](=O)N1Cc2cc(C(=O)NCCc3ccncc3)nc(-c3cccc(-c4cccc(C#N)c4)c3)c2[C@H]1CCO 0.415 unspecified
CO[C@@H]1CN(C)C(=O)c2cc(NS(=O)(=O)c3ccccc3C)ccc2OC[C@@H](C)N(S(=O)(=O)c2ccccc2)C[C@H]1C 0.761 unspecified
Cc1cccc(-c2ccc([C@@H]3[C@@H](CO)N4CCCCN(S(=O)(=O)c5ccccc5F)C[C@@H]34)cc2)c1 0.684 unspecified
